Results published in PubChem BioAssay (Tox21).
Results filed as inconclusive are left out. Values without a mark were called inactive. Active and inactive are the calls of the source. Calls come from the whole dose curve; as a rule, active = well fitted cell-killing curve with a large enough effect in the repeat runs; inconclusive = weak or mixed curves; inactive = no such curve, though single readings can be large or run the other way.

test: qHTS assay for identifying genotoxic compounds that show differential cytotoxicity against isogenic chicken DT40 cell lines with known DNA damage response pathways - Rad54/Ku70 mutant cell line (AID 743015); conditions: DT40 Rad54/Ku70 mutant viability, CellTiter-Glo, 40 h; series mostly up to 66.8 µM; activity change, negative = cytotoxicity: at the top concentration; note: nearly all actives have a fitted effect of over 60% in size
% is set by controls: 0 for no effect and ±100 for the full control effect.

SMILES | activity change, negative = cytotoxicity | Potency
C=C(C)C(=O)OCCCCCCCCCCCCCCCCCC | -0.616% [at 30.7 µM] | 
CC(=O)N[C@@H](CCC(N)=O)C(=O)O | -1.29% | 
C#CC(C)(O)CC(C)C (configuration not stated) | 0.882% | 
CC(=O)OC(C)(C)C | 17.6% | 
COC(=O)c1ccc(C(=O)OC)c(C(=O)OC)c1 | 6.38% | 
CC1=CC(=O)CCC1 | -1.87% | 
CCO[Si](CCCN=C=O)(OCC)OCC | 1.17% | 
COCCOC(=O)CC#N | -10.1% | 
Cc1nccn1CC1CCc2c(c3ccccc3n2C)C1=O (configuration not stated) |  | inactive
C=CC(=O)OCCCCCC | -2.07% | 
C=C(C)[C@H]1CC=C(C)CC1 | 3.62% | 
CC(C=O)Cc1ccc(C(C)C)cc1 (configuration not stated) | -1.65% | 
CCCCN(CCO)CCO | 2.89% | 
CCCCc1ccc(N)cc1 | -24.3% | 
COc1cc(C(=O)N2CCOCC2)cc(OC)c1OC |  | inactive
CCc1cc(S(=O)(=O)O)c2cc(C(C)C)cccc1-2 | 0.0414% | 
Cc1cc(C)c(NC(=O)CN(CC(=O)O)CC(=O)O)c(C)c1Br | -5.7% | 
CC(C)[N+](C)(C)CC(O)COc1cccc2ccccc12 (configuration not stated) | 0.247% | 

SMILES | activity change, negative = cytotoxicity | Potency
COc1cccc(OC)c1 | 10% | 
CCCCCCCCCCCCCCC | 11.5% | 
COC(=O)CCCC(=O)O | 0.836% | 
NC(=O)c1ncn([C@@H]2O[C@H](CO)[C@@H](O)[C@H]2O)c1O | 8% | 
COc1ccc(COC=O)cc1 | -4.93% | 
OCc1ccccn1 | 1.91% | 
Nc1ccc2cc(S(=O)(=O)O)ccc2c1 | 2.01% | 
OCC(O)[C@@H](O)[C@H](O)[C@H](O)CO[C@H]1O[C@H](CO)[C@@H](O)[C@H](O)[C@H]1O (some centres not stated) | 10.1% | 
CN(C)N=Nc1ccccc1 | -0.116% | 
CC(O)CN(CCCN(C)C)CCCN(C)C (configuration not stated) | -1.16% | 
CCC(C)OC(=O)N1CCCCC1CCO (configuration not stated) | -4.37% | 
NS(=O)(=O)c1cc(C2(O)NC(=O)c3ccccc32)ccc1Cl (configuration not stated) | 11.7% [at 30.7 µM] | 
N#CC1(O)CCCCC1 | 1.66% [at 95.1 µM] | 
CC(C)CCCC(C)CCCC(C)CCCCC(C)CCCC(C)CCCC(C)C (configuration not stated) | 9.62% | 
CCCC=O | 5.64% | 
CCCc1ccccc1O | -5.14% | 
NC(=O)c1c(Cl)cccc1Cl | -11.2% | 
CC/C=C\C#N | 1.1% | 

test: qHTS assay to identify small molecule antagonists of the androgen receptor (AR) signaling pathway - cell viability counter screen (AID 743033; note: nearly all actives have a fitted effect of over 45% in size); conditions: AR-bla HEK293 viability, CellTiter-Glo luminescence, 16 h; series mostly up to 58.5 µM; activity change, negative = cytotoxicity: at the top concentration

SMILES | activity change, negative = cytotoxicity | outcome
C=C(C)C(=O)OCCCCCCCCCCCCCCCCCC | -8.68% [at 27 µM] | 
CC(=O)N[C@@H](CCC(N)=O)C(=O)O | 4.6% | 
C#CC(C)(O)CC(C)C (configuration not stated) | -0.326% | 
CC(=O)OC(C)(C)C | 9.93% | 
COC(=O)c1ccc(C(=O)OC)c(C(=O)OC)c1 | -2.83% | 
CC1=CC(=O)CCC1 | 5.97% | 
CCO[Si](CCCN=C=O)(OCC)OCC | 3.16% | 
COCCOC(=O)CC#N | 5.5% | 
Cc1nccn1CC1CCc2c(c3ccccc3n2C)C1=O (configuration not stated) |  | inactive
C=CC(=O)OCCCCCC | 9.14% | 
C=C(C)[C@H]1CC=C(C)CC1 | 6.45% | 
CC(C=O)Cc1ccc(C(C)C)cc1 (configuration not stated) | 7.18% | 
CCCCN(CCO)CCO | 4.17% | 
CCCCc1ccc(N)cc1 | -1.61% | 
COc1cc(C(=O)N2CCOCC2)cc(OC)c1OC |  | inactive
CCc1cc(S(=O)(=O)O)c2cc(C(C)C)cccc1-2 | 0.829% | 
Cc1cc(C)c(NC(=O)CN(CC(=O)O)CC(=O)O)c(C)c1Br | 8.68% | 
CC(C)[N+](C)(C)CC(O)COc1cccc2ccccc12 (configuration not stated) | -6.5% | 

SMILES | activity change, negative = cytotoxicity | outcome
COc1cccc(OC)c1 | -3.01% | 
CCCCCCCCCCCCCCC | 0.429% | 
COC(=O)CCCC(=O)O | -4.84% | 
NC(=O)c1ncn([C@@H]2O[C@H](CO)[C@@H](O)[C@H]2O)c1O | 3.94% | 
COc1ccc(COC=O)cc1 | 0.435% | 
OCc1ccccn1 | -3.73% | 
Nc1ccc2cc(S(=O)(=O)O)ccc2c1 | 0.347% | 
OCC(O)[C@@H](O)[C@H](O)[C@H](O)CO[C@H]1O[C@H](CO)[C@@H](O)[C@H](O)[C@H]1O (some centres not stated) | -10.5% | 
CN(C)N=Nc1ccccc1 | 9.6% | 
CC(O)CN(CCCN(C)C)CCCN(C)C (configuration not stated) | -0.266% | 
CCC(C)OC(=O)N1CCCCC1CCO (configuration not stated) | -13% | 
NS(=O)(=O)c1cc(C2(O)NC(=O)c3ccccc32)ccc1Cl (configuration not stated) | 15.7% [at 27 µM] | 
N#CC1(O)CCCCC1 | 5.35% [at 78.9 µM] | 
CC(C)CCCC(C)CCCC(C)CCCCC(C)CCCC(C)CCCC(C)C (configuration not stated) | -15.5% | 
CCCC=O | 0.231% | 
CCCc1ccccc1O | 1.96% | 
NC(=O)c1c(Cl)cccc1Cl | 6.6% | 
CC/C=C\C#N | 3.43% | 
